PubChem BioAssay (EPA / NIEHS)
Calls of active or inactive are those of the source. How the source made its calls: active means hit-call score of the fitted dose curve at least 0.9, where 1 is the maximum; inactive means score below 0.9.

How the values were obtained:
[1] = read-out: Tissue plasminogen activator (tPA), PLAT (gene 5327); test: BSK_BE3C_tPA: BioMAP Diversity Plus: BE3C Assay for Tissue plasminogen activator (tPA) Biomarker Activity (AID 2283041); details: primary human bronchial epithelial cells; actives raise or lower the signal
In short: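 Primary human bronchial epithelial cells in the BE3C system, exposed to compound for 24 h. tPA was quantified by ELISA; DMSO served as baseline, with gain or loss of signal fitted. Cytotoxicity checked in parallel cultures by SRB total-protein staining.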

[2] = read-out: Interleukin-8 (IL8), CXCL8 (gene 3576); test: BSK_CASM3C_IL8: BioMAP Diversity Plus: CASM3C Assay for Interleukin-8 (IL8) Biomarker Activity (AID 2283042); details: primary human coronary artery smooth muscle cells; actives raise or lower the signal;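 further: IL-8 protein level quantified by ELISA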
[3] = read-out: Human Leukocyte Antigen - DR isotype (HLADR), HLA-DRA (gene 3122); test: BSK_CASM3C_HLADR: BioMAP Diversity Plus: CASM3C Assay for Human Leukocyte Antigen - DR isotype (HLADR) Biomarker Activity (AID 2283043); details: primary human coronary artery smooth muscle cells; actives raise or lower the signal;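 further: cell-surface HLA-DR protein level quantified by ELISA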
[4] = read-out: Macrophage colony-stimulating factor (MCSF), CSF1 (gene 1435); test: BSK_CASM3C_MCSF: BioMAP Diversity Plus: CASM3C Assay for Macrophage colony-stimulating factor (MCSF) Biomarker Activity (AID 2283044); details: primary human coronary artery smooth muscle cells; actives raise or lower the signal;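 further: M-CSF protein amount quantified by ELISA after 24 h exposure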
[5] = read-out: Low-density lipoprotein receptor (LDLR), LDLR (gene 3949); test: BSK_CASM3C_LDLR: BioMAP Diversity Plus: CASM3C Assay for Low-density lipoprotein receptor (LDLR) Biomarker Activity (AID 2283045); details: primary human coronary artery smooth muscle cells; actives raise or lower the signal;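 further: LDLR protein level on the cell surface quantified by ELISA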
[6] = read-out: Monocyte Chemoattractant Protein-1 (MCP1), CCL2 (gene 6347); test: BSK_CASM3C_MCP1: BioMAP Diversity Plus: CASM3C Assay for Monocyte Chemoattractant Protein-1 (MCP1) Biomarker Activity (AID 2283046); details: primary human coronary artery smooth muscle cells; actives raise or lower the signal;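 further: MCP-1 level quantified by ELISA 24 h after dosing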
[7] = BSK_CASM3C_Proliferation: Cell Proliferation Assessment in the BioMAP Diversity Plus: CASM3C Assay (AID 2283047); details: primary human coronary artery smooth muscle cells;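 further: sulforhodamine B total protein stain as relative cell number at 560 nm; sub-confluent cells exposed 48 h before staining; fitted both ways against DMSO so gain or loss of cell number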
[8] = read-out: Monokine induced gamma interferon (MIG), CXCL9 (gene 4283); test: BSK_CASM3C_MIG: BioMAP Diversity Plus: CASM3C Assay for Monokine induced gamma interferon (MIG) Biomarker Activity (AID 2283048); details: primary human coronary artery smooth muscle cells; actives raise or lower the signal;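 further: MIG protein level measured by ELISA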
[9] = read-out: serum amyloid A (SAA), SAA1 (gene 6288); test: BSK_CASM3C_SAA: BioMAP Diversity Plus: CASM3C Assay for serum amyloid A (SAA) Biomarker Activity (AID 2283049); details: primary human coronary artery smooth muscle cells; actives raise or lower the signal;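 further: SAA protein level quantified by ELISA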
[10] = BSK_CASM3C_SRB: Viability Assessment in the BioMAP Diversity Plus: CASM3C Assay (AID 2283050); details: primary human coronary artery smooth muscle cells
[11] = read-out: Thrombomodulin, THBD (gene 7056); test: BSK_CASM3C_Thrombomodulin: BioMAP Diversity Plus: CASM3C Assay for Thrombomodulin Biomarker Activity (AID 2283051); details: primary human coronary artery smooth muscle cells; actives raise or lower the signal;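 further: thrombomodulin protein level measured by ELISA 24 h after dosing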
[12] = read-out: Tissue Factor, F3 (gene 2152); test: BSK_CASM3C_TissueFactor: BioMAP Diversity Plus: CASM3C Assay for Tissue Factor Biomarker Activity (AID 2283052); details: primary human coronary artery smooth muscle cells; actives raise or lower the signal;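 further: cell surface tissue factor protein level read by ELISA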
[13] = read-out: Interferon-gamma inducible Protein 10 (IP10), CXCL10 (gene 3627); test: BSK_hDFCGF_IP10: BioMAP Diversity Plus: hDFCGF Assay for Interferon-gamma inducible Protein 10 (IP10) Biomarker Activity (AID 2283053); details: primary human foreskin fibroblasts; actives raise or lower the signal
In short: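 Primary human foreskin fibroblasts exposed to chemicals for 24 h. IP-10 measured by ELISA; changes fitted bidirectionally against DMSO baseline.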

[14] = read-out: Urokinase-type plasminogen activator receptor (uPAR), PLAUR (gene 5329); test: BSK_CASM3C_uPAR: BioMAP Diversity Plus: CASM3C Assay for Urokinase-type plasminogen activator receptor (uPAR) Biomarker Activity (AID 2283054); details: primary human coronary artery smooth muscle cells; actives raise or lower the signal;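 further: cell-surface uPAR protein level quantified by ELISA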
[15] = read-out: Vascular cell adhesion molecule 1 (VCAM1), VCAM1 (gene 7412); test: BSK_CASM3C_VCAM1: BioMAP Diversity Plus: CASM3C Assay for Vascular cell adhesion molecule 1 (VCAM1) Biomarker Activity (AID 2283055); details: primary human coronary artery smooth muscle cells; actives raise or lower the signal;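 further: VCAM-1 protein level quantified by ELISA on the cells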
[16] = read-out: Collagen III, COL3A1 (gene 1281); test: BSK_hDFCGF_CollagenIII: BioMAP Diversity Plus: hDFCGF Assay for Collagen III Biomarker Activity (AID 2283056); details: primary human foreskin fibroblasts; actives raise or lower the signal
In short: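 Response relative to DMSO, fitted in both directions, reflects ELISA-measured collagen III in human primary skin fibroblasts 24 h after compound addition.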

[17] = read-out: Epidermal growth factor receptor (EGFR), EGFR (gene 1956); test: BSK_hDFCGF_EGFR: BioMAP Diversity Plus: hDFCGF Assay for Epidermal growth factor receptor (EGFR) Biomarker Activity (AID 2283057); details: primary human foreskin fibroblasts; actives raise or lower the signal
In short: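 Primary human foreskin fibroblasts (hDFCGF system), sampled 24 h after dosing; EGFR quantified by ELISA. Bidirectional fit relative to DMSO baseline; SRB total-protein staining in parallel cultures for cytotoxicity.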

[18] = read-out: Interleukin-8 (IL8), CXCL8 (gene 3576); test: BSK_hDFCGF_IL8: BioMAP Diversity Plus: hDFCGF Assay for Interleukin-8 (IL8) Biomarker Activity (AID 2283058); details: primary human foreskin fibroblasts; actives raise or lower the signal
In short: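 Fibroblast monolayers (human foreskin, hDFCGF) received test chemical for 24 h before ELISA detection of IL-8; either increases or decreases relative to DMSO count as activity.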

[19] = BSK_hDFCGF_Proliferation: Cell Proliferation Assessment in the BioMAP Diversity Plus: hDFCGF Assay (AID 2283059); details: primary human foreskin fibroblasts;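 further: curves fitted for both rise and fall of signal versus DMSO baseline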
In short: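 Total protein read at 560 nm after 0.1% SRB staining of TCA-fixed human skin fibroblasts, […]. Activity is fitted in both directions relative to DMSO as baseline.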

[20] = read-out: Macrophage colony-stimulating factor (MCSF), CSF1 (gene 1435); test: BSK_hDFCGF_MCSF: BioMAP Diversity Plus: hDFCGF Assay for Macrophage colony-stimulating factor (MCSF) Biomarker Activity (AID 2283060); details: primary human foreskin fibroblasts; actives raise or lower the signal
In short: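 fibroblasts (human foreskin, primary), 24 h post-dose; M-CSF by ELISA; bidirectional fit, DMSO = baseline.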

Measured: AC50

CCN(CC)C(=O)c1cc(S(=O)(=O)Cc2ccccc2)c(N2CCC(c3ccccc3)CC2)cc1N(CC)CCN(C)C
inactive: [4] | [6] | [8] | [9] | [11] | [13] | [15] | [17] | [18]
active: [1] 6.65 µM | [2] 24.8 µM | [3] 5.38 µM | [5] 0.138 µM | [7] 7.05 µM | [10] 27.1 µM | [12] 29.8 µM | [14] 20.4 µM | [16] 4.27 µM | [19] 5.9 µM | [20] 18.7 µM

CCCCCCCCCCCO
active: [7] 33.5 µM | [13] 36.8 µM | [16] 31.6 µM | [18] 32.4 µM | [19] 20 µM | [20] 29.8 µM
inactive: [1] | [2] | [3] | [4] | [5] | [6] | [8] | [9] | [10] | [11] | [12] | [14] | [15] | [17]

O=C1O[C@H]([C@@H](O)CO)C(O)=C1O
inactive: [1] | [2] | [3] | [4] | [5] | [6] | [7] | [8] | [9] | [10] | [11] | [12] | [13] | [14] | [15] | [16] | [17] | [18] | [19] | [20]
